Test results: PubChem BioAssay AID1159580 (chemical genetic matrix, 2015)
Where “and” joins values, the source holds several entries; their conditions need not be identical. Identical values can stand only once. About 2,000 (36%) of roughly 5,500 compounds were called active. About 18% were inconclusive and are not listed. No stated cut-off is given here; in the data, active means normalized growth mostly below about 0.91 (no sharp cut-off); inconclusive means no clear call, values can overlap the other calls; inactive means mostly above about 0.92. Some of the results follow.

Assay: chemical genetic growth profiling, strain panel (AID 1159580);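 further: tested at 20 µM; growth read once vehicle control cultures reached saturation at 30 °C; 1 = growth at the plate median or of vehicle wells; lower values mean less growth of the strain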
Conditions: S. cerevisiae deletion strains, growth OD

Measured: normalized growth

C[C@]12C=CC(=O)C=C1CCC1C2CC[C@]2(C)C(=O)CCC12 (stereo partly drawn)
inactive: locus YAL021C, strain ccr4, hits give low values 0.97 | locus YAL026C, strain drs2, hits give low values 0.983 | locus YAL030W, strain snc1, hits give low values 0.976 | locus YBL061C, strain skt5, hits give low values 0.971 | locus YBR009C, strain hhf1, hits give low values 0.966 | locus YBR021W, strain FUR4, hits give low values 0.986 | locus YBR023C, strain chs3, hits give low values 0.979 | locus YBR171W, strain sec66, hits give low values 0.987 | locus YBR229C, strain ROT2, hits give low values 0.992 | locus YBR231C, strain swc5, hits give low values 0.982 | locus YBR279W, strain paf1, hits give low values 0.982 | locus YCL011C, strain gbp2, hits give low values 0.988 | locus YCL016C, strain dcc1, hits give low values 0.976 | locus YCL029C, strain bik1, hits give low values 0.992 | locus YCL061C, strain MRC1, hits give low values 0.972 | locus YCL069W, strain vba3, hits give low values 0.981 | locus YCR088W, strain abp1, hits give low values 0.98 | locus YDL005C, strain med2, hits give low values 0.977 | locus YDL035C, strain GPR1, hits give low values 1.03 | locus YDL040C, strain nat1, hits give low values 0.985 | locus YDL074C, strain BRE1, hits give low values 1.01 | locus YDL101C, strain DUN1, hits give low values 1.01 | locus YDL134C, strain PPH21, hits give low values 1.01 | locus YDL185W, strain tfp1, hits give low values 1 | locus YDL192W, strain arf1, hits give low values 0.981 | locus YDR001C, strain nth1, hits give low values 0.984 | locus YDR069C, strain doa4, hits give low values 0.978 | locus YDR101C, strain arx1, hits give low values 0.981 | locus YDR137W, strain rgp1, hits give low values 1.04 | locus YDR150W, strain NUM1, hits give low values 1.01 | locus YDR159W, strain sac3, hits give low values 0.928 | locus YDR162C, strain NBP2, hits give low values 1.03 | locus YDR195W, strain ref2 0.935 | locus YDR297W, strain sur2, hits give low values 0.972 | locus YDR318W, strain mcm21, hits give low values 0.992 | locus YDR334W, strain swr1, hits give low values 0.976 | locus YDR335W, strain msn5, hits give low values 0.988 | locus YDR388W, hits give low values 0.981 | locus YDR392W, strain spt3, hits give low values 0.877 | locus YDR502C, strain sam2, hits give low values 0.976 | locus YEL003W, strain gim4, hits give low values 0.988 | locus YEL037C, strain rad23, hits give low values 0.989 | locus YEL061C, strain CIN8 (second series), hits give low values 0.988 | locus YEL061C, strain CIN8, hits give low values 0.995 | locus YER015W, strain faa2, hits give low values 0.981 | locus YER016W, strain bim1, hits give low values 0.981 | locus YER110C, hits give low values 0.984 | locus YER111C, strain swi4, hits give low values 0.986 | locus YER155C, strain BEM2 (second series), hits give low values 0.949 | locus YER155C, strain BEM2, hits give low values 0.979 | locus YER167W, strain BCK2, hits give low values 0.986 | locus YFR010W, strain ubp6, hits give low values 0.988 | locus YGL078C, strain dbp3, hits give low values 0.986 | locus YGL086W, strain mad1, hits give low values 0.983 | locus YGL167C, strain pmr1, hits give low values 0.976 | locus YGL173C, strain kem1, hits give low values 0.98 | locus YGL227W, strain vid30, hits give low values 0.984 | locus YGL240W, strain doc1, hits give low values 0.926 | locus YGL248W, strain PDE1, hits give low values 0.995 | locus YGL253W, strain hxk2, hits give low values 0.987 | locus YGR078C, strain PAC10, hits give low values 1.02 | locus YGR135W, strain pre9, hits give low values 0.996 | locus YGR229C, strain SMI1, hits give low values 1.07 | locus YGR252W, strain gcn5, hits give low values 0.988 | locus YHR013C, strain ard1, hits give low values 0.951 | locus YHR027C, strain rpn1, hits give low values 0.99 | locus YHR030C, strain SLT2, hits give low values 1.01 and 0.976 | locus YHR079C, strain IRE1 (second series), hits give low values 0.987 | locus YHR079C, strain IRE1, hits give low values 0.978 | locus YHR094C, strain hxt1, hits give low values 0.981 | locus YHR129C, strain ARP1, hits give low values 1 | locus YHR142W, strain chs7, hits give low values 0.995 | locus YHR200W, strain rpn10, hits give low values 0.976 | locus YIL066C, strain RNR3, hits give low values 1.01 | locus YIL073C, strain SPO22, hits give low values 1.04 | locus YIL125W, strain kgd1, hits give low values 0.975 | locus YIR030C, strain dcg1, hits give low values 0.992 | locus YJL092W, strain hpr5, hits give low values 0.985 | locus YJL095W, strain BCK1 (second series), hits give low values 0.98 | locus YJL095W, strain BCK1, hits give low values 1 and 0.98 | locus YJL115W, strain asf1, hits give low values 0.977 | locus YJL129C, strain trk1, hits give low values 0.985 | locus YJL134W, strain LCB3, hits give low values 1.01 | locus YJL154C, strain vps35, hits give low values 0.998 | locus YJL164C, strain tpk1, hits give low values 0.976 | locus YJL166W, strain qcr8, hits give low values 0.957 | locus YJL168C, strain set2, hits give low values 0.978 | locus YJL187C, strain SWE1 (second series), hits give low values 1.02 | locus YJL187C, strain SWE1, hits give low values 0.979 | locus YJR043C, strain POL32, hits give low values 1.03 | locus YJR066W, strain TOR1, hits give low values 0.937 | locus YKL009W, strain mrt4, hits give low values 1 | locus YKL068W, hits give low values 1 | locus YKL085W, strain MDH1 (second series), hits give low values 0.993 | locus YKL085W, strain MDH1, hits give low values 0.993 | locus YKL160W, strain elf1, hits give low values 0.985 | locus YKR001C, strain vps1, hits give low values 0.986 | locus YKR026C, strain gcn3, hits give low values 0.962 | locus YKR091W, strain srl3, hits give low values 0.976 | locus YLL001W, strain dnm1, hits give low values 0.969 | locus YLL026W, hits give low values 0.981 | locus YLL041C, strain sdh2, hits give low values 0.981 | locus YLR027C, strain aat2, hits give low values 0.984 | locus YLR039C, strain RIC1, hits give low values 1.27 | locus YLR058C, strain SHM2, hits give low values 0.993 | locus YLR102C, strain apc9, hits give low values 0.997 | locus YLR113W, strain HOG1, hits give low values 0.966 | locus YLR221C, strain rsa3, hits give low values 0.977 | locus YLR258W, strain gsy2, hits give low values 0.973 | locus YLR262C, strain YPT6 (second series), hits give low values 1.05 | locus YLR262C, strain YPT6, hits give low values 1.23 | locus YLR268W, strain sec22, hits give low values 0.997 | locus YLR320W, strain mms22, hits give low values 0.946 | locus YLR330W, strain CHS5, hits give low values 1 | locus YLR342W, strain FKS1 (second series), hits give low values 0.958 | locus YLR342W, strain FKS1, hits give low values 0.976 | locus YLR357W, strain rsc2, hits give low values 1.01 | locus YLR370C, strain arc18, hits give low values 0.977 | locus YLR371W, strain rom2, hits give low values 0.993 | locus YLR384C, strain iki3, hits give low values 0.983 | locus YLR418C, strain cdc73, hits give low values 0.968 | locus YML016C, strain PPZ1, hits give low values 0.994 | locus YML032C, strain rad52, hits give low values 0.996 | locus YML120C, strain ndi1, hits give low values 0.983 | locus YML124C, strain tub3, hits give low values 0.982 | locus YMR058W, strain fet3, hits give low values 0.979 | locus YMR078C, strain ctf18, hits give low values 0.974 | locus YMR125W, strain sto1, hits give low values 0.997 | locus YMR129W, hits give low values 0.991 | locus YMR205C, strain PFK2, hits give low values 0.963 | locus YMR223W, strain ubp8, hits give low values 0.98 | locus YMR231W, strain pep5, hits give low values 0.986 | locus YMR263W, strain SAP30, hits give low values 0.99 | locus YMR307W, strain GAS1, hits give low values 1.16 | locus YNL067W, strain RPL9B, hits give low values 1.02 | locus YNL071W, strain lat1, hits give low values 0.977 | locus YNL128W, strain TEP1, hits give low values 1.02 | locus YNL153C, strain GIM3, hits give low values 1.01 | locus YNL183C, strain NPR1, hits give low values 0.897 | locus YNL209W, strain ssb2, hits give low values 0.985 | locus YNL233W, strain BNI4, hits give low values 0.994 | locus YNL248C, strain rpa49, hits give low values 0.991 | locus YNL250W, strain rad50, hits give low values 0.99 | locus YNL271C, strain bni1, hits give low values 0.989 | locus YNL298W, strain CLA4, hits give low values 0.981 | locus YNL307C, strain MCK1, hits give low values 0.982 | locus YNL322C, strain KRE1 (second series), hits give low values 0.978 | locus YNR049C, strain mso1, hits give low values 0.983 | locus YNR052C, strain pop2, hits give low values 0.989 | locus YOL006C, strain TOP1, hits give low values 0.98 | locus YOL012C, strain htz1 1.46 | locus YOL147C, strain pex11, hits give low values 0.997 | locus YOR001W, strain rrp6, hits give low values 0.98 | locus YOR061W, strain CKA2, hits give low values 0.996 | locus YOR069W, strain VPS5, hits give low values 0.998 | locus YOR070C, strain gyp1, hits give low values 0.989 | locus YOR080W, strain dia2, hits give low values 0.972 | locus YOR083W, strain WHI5, hits give low values 0.983 | locus YOR106W, strain vam3, hits give low values 0.982 | locus YOR136W, strain idh2, hits give low values 0.987 | locus YOR144C, strain elg1, hits give low values 0.977 | locus YOR184W, strain ser1, hits give low values 0.985 | locus YOR231W, strain MKK1, hits give low values 0.98 | locus YOR265W, strain rbl2, hits give low values 0.983 | locus YOR270C, strain vph1, hits give low values 0.941 | locus YOR290C, strain snf2, hits give low values 0.943 | locus YOR316C, strain cot1, hits give low values 0.984 | locus YPL051W, strain arl3, hits give low values 0.998 | locus YPL055C, strain LGE1, hits give low values 1.02 | locus YPL078C, strain atp4, hits give low values 0.989 | locus YPL106C, strain sse1, hits give low values 0.958 | locus YPL240C, strain hsp82, hits give low values 0.965 | locus YPL256C, strain CLN2, hits give low values 0.98 | locus YPR119W, strain clb2, hits give low values 0.975 | locus YPR141C, strain kar3, hits give low values 0.982 | locus YPR163C, strain tif3, hits give low values 0.992 | locus YPR167C, strain met16, hits give low values 0.981 | strain wtn01, hits give low values 0.99
